D2 ag-1: Beta-Arrestin HTS for Positive Allosteric Modulators of the Human D2 Dopamine Receptor: Agonists; D(2) dopamine receptor (Homo sapiens), P14416; AID 624465, 2012; 360,000 compounds, 0.084% hits; DiscoveRx PathHunter D2 beta-arrestin, luminescence, 90 min; 100% = 57 uM dopamine signal; activation, % (test concentration not listed); in the data active = activation above about 40%; inconclusive = between about 15% and that limit
Target sequence (P14416 whole entry, looked up): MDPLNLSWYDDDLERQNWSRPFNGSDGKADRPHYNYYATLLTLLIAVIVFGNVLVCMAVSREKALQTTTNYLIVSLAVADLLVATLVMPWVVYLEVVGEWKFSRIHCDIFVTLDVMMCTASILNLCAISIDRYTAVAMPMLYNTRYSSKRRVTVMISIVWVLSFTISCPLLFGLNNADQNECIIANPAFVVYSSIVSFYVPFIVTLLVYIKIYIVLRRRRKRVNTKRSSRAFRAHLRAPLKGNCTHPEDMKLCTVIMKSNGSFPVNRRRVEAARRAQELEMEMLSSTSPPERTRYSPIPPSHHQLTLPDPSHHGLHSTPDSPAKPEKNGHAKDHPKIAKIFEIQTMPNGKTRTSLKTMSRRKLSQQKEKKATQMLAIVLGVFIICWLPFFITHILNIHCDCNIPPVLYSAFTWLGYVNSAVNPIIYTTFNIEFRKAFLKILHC
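DiscoveRx PathHunter D2 beta-arrestin cells (2,100/well) attached overnight, then compound-stimulated 90 min at 37 C in HBSS/10 mM HEPES/0.1% Tween-20 buffer; beta-galactosidase complementation read by luminescence after 1 h at ambient temperature. Dopamine 57 uM final (EC100) as control.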
D2 PAM-1: Beta-Arrestin HTS for Positive Allosteric Modulators of the Human D2 Dopamine Receptor: Potentiators; D(2) dopamine receptor (Homo sapiens), P14416; 360,000 compounds, 0.23% hits; potentiation, % (concentration not given with the values); DiscoveRx D2 beta-arrestin cells, luminescence, 90 min; 100% = 57 uM dopamine signal; in the data active = potentiation above about 50%; inconclusive = mostly about 30% to 49%
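D2 cells co-treated with compound plus 50 nM dopamine (EC20) for 90 min at 37 deg C to detect potentiation. Beta-arrestin recruitment was read as enzyme-fragment luminescence after 1 h at ambient temperature. Full response was set by 57 uM dopamine.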
D2 PAM-2: HTS Assay for Positive Allosteric Modulators of the Human D2 Dopamine Receptor: Primary Screen for Potentiators; D(2) dopamine receptor (Homo sapiens), P14416; HEK293 T-REx D2, calcium flux, EC20 dopamine potentiation; potentiation, % at 10 µM; 340,000 compounds, 0.34% hits; AID 485347, 2010;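 active = potentiation over 3 SD above the plate norm, cut at about 30% in these data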
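Tetracycline-induced HEK293 T-REx cells force-coupled to calcium signalling expressed D2; compounds were pin-added after a 10 s baseline, read kinetically 180 s, then an EC20 dopamine challenge followed with a further 180 s calcium read.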
D2 antagonist: HTS Assay for Allosteric Antagonists of the Human D2 Dopamine Receptor: Primary Screen for Antagonists; HEK293 TREx D2 cells, calcium flux, dopamine EC80; inhibition, % at 10 µM; 340,000 compounds, 2% hits; AID 485344, 2010; in the data active = inhibition above about 30%; inactive = below that, where a call was filed
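In this primary screen, negative modulation is detected by tracking calcium flux after an EC80 dopamine challenge in inducible HEK293 T-REx D2 cells preexposed to test compound for 180 s.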
D2 ag-2: HTS Assay for Allosteric Agonists of the Human D2 Dopamine Receptor: Primary Screen for Agonists. activation, % at 2 µM. AID 485358, 2010. 340,000 compounds, 0.53% hits. HEK293 T-REx D2 cells, calcium flux agonist mode. D(2) dopamine receptor (Homo sapiens), P14416;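 active = activation over 3 SD above normal in the single-dose calcium agonist read, cut at about 30% in these data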
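In this primary screen, compounds producing a positive calcium signal within 180 s of addition to tetracycline-induced, force-coupled HEK293 Trex D2 cells are flagged; cells are dye-loaded with a no-wash calcium kit beforehand.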
Each line names hits and unclear results; the compound was inactive in the other large screens; ! = not confirmed by another sample. An excerpt weighted towards active compounds, which were near 2.4% of everything screened.

CCOC(=O)c1ccc(NC(=O)c2cc(=O)c3cc(CC)ccc3o2)cc1	none (no result: D2 ag-1, D2 PAM-1, D2 antagonist)
O=C1COc2ccc(C(=O)COC(=O)c3ccc(Cl)cc3[N+](=O)[O-])cc2N1	D2 ag-1 inconclusive, D2 PAM-1 52
Cc1[nH]n2c(=O)c3c(nc2c1-c1ccc(Cl)cc1)CCC3	D2 antagonist 75
CCOC(=O)c1cc(S(=O)(=O)N2CCN(c3ccc(C(C)=O)cc3)CC2)[nH]n1	none (no result: D2 ag-1, D2 PAM-1, D2 antagonist)
O=C(Nc1nnc([C@@H]2C[C@H](O)[C@@H](CO)O2)s1)c1c(F)cccc1F	none (no result: D2 PAM-2, D2 antagonist, D2 ag-2)
C/C(=N\NC(=O)c1ccc(Cn2cc(Br)cn2)o1)c1cccc(NC(=O)C(C)(C)C)c1	none
CCOc1ccccc1Nc1nc2ccccc2c2nncn12	none (no result: D2 ag-1, D2 PAM-1, D2 antagonist)
O=C(Nc1ccccc1)/C(=C\c1ccc2c(c1)OCO2)NC(=O)c1ccco1	D2 antagonist 30.0
CC1(C)CC(=O)/C(=C(\O)CCCN2C(=O)c3ccccc3C2=O)C(=NCC(=O)O)C1	none
O=[N+]([O-])c1ccc(CSc2ccc(S(=O)(=O)N3CCCCC3)cn2)cc1	none (no result: D2 PAM-2, D2 antagonist, D2 ag-2)
COc1ccccc1NC(=O)c1ccc(NC(=O)COC(=O)C2CCCO2)cc1 (stereo not drawn)	D2 antagonist 41
O=C(O)c1ccc(N/N=C/C2=C(N3CCOCC3)C(=C\c3ccccc3)/CC2)cc1	D2 PAM-1 51
CCOC(=O)C1CCCN(S(=O)(=O)c2ccc(S(N)(=O)=O)cc2)C1 (stereo not drawn)	D2 PAM-2 51
CSCCC(NC(=O)c1ccccc1)C(=O)NC1CC1 (stereo not drawn)	none
O=S(=O)(Nc1ccc2oc3c(c2c1)CCCC3)c1cc(Cl)ccc1Cl	none (no result: D2 ag-1, D2 PAM-1, D2 antagonist)
O=C(CCc1nnc(-c2ccc(-c3ccccc3)cc2)o1)N1CCCCC1	D2 antagonist 62
O=c1[nH]c(C2CCN(S(=O)(=O)c3ccccc3C(F)(F)F)CC2)nc2c1nnn2Cc1cccc(F)c1	D2 antagonist 43
Cc1ccc(NC(=O)c2cccc(NC(=O)N3CCSc4ncccc43)c2)cc1F	none (no result: D2 ag-1, D2 PAM-1, D2 antagonist, D2 ag-2)
Cc1[nH]n2c(=O)c3c(nc2c1-c1ccccc1)CCC3	D2 antagonist 36
COCC(C)n1c(SCc2ccc(OC)c(F)c2)nc2ccccc2c1=O (stereo not drawn)	none (no result: D2 PAM-2, D2 antagonist, D2 ag-2)
CCOC(=O)c1[nH]c(C)c(CCC(=O)NCc2ccc(C)cc2)c1C	none (no result: D2 ag-1, D2 PAM-1, D2 antagonist)
c1ccc2c(C3OCC4(CCCC4)CO3)cccc2c1	none (no result: D2 PAM-2, D2 antagonist, D2 ag-2)
COc1ccccc1CCNCc1ccc(OC)c(OCc2ccccc2)c1	none (no result: D2 PAM-2, D2 antagonist, D2 ag-2)
Cc1nc2ccn(Cc3ccco3)c(=O)c2cc1C(=O)NCc1ccc(Cl)cc1	none (no result: D2 ag-1, D2 PAM-1, D2 antagonist)
COc1ccc(-c2cc(C(=O)NC(C)c3ccccn3)c3ccccc3n2)cc1OC (stereo not drawn)	D2 PAM-2 44
COc1ccc(C(C)C)cc1S(=O)(=O)NCc1ccccn1	none
CCN(CC)CCNC(=O)c1ccc(N2CCCCC2)c(NS(=O)(=O)c2ccc(C)cc2)c1	D2 antagonist 56
COc1ccccc1CNC(=O)Cc1ccc(C)cc1	none
Cc1cc(C)n2nc(C(=O)Nc3c(C)nn(Cc4ccc(F)cc4)c3C)cc2n1	D2 antagonist 51
O=C1c2ccccc2C(=O)N1CCc1nc(-c2ccccn2)no1	none (no result: D2 antagonist, D2 ag-2)
COc1cc(CCC(=O)Nc2cccc(S(=O)(=O)N(C)C)c2)cc(OC)c1OC	D2 antagonist 39
COc1ccccc1OCCCCN1CCCCC1	none (no result: D2 antagonist, D2 ag-2)
Cc1ncc([N+](=O)[O-])n1CCO	D2 antagonist 38!
CCCC(=O)C1=C(O)C(C(=O)OC)C(C)(C)CC1=NC(C)C (stereo not drawn)	D2 antagonist 33
CCCCOc1ccc(S(=O)(=O)Nc2ccc(-c3ccc(N4CCCCC4)nn3)cc2)cc1	none (no result: D2 ag-1, D2 PAM-1, D2 antagonist)
COC(=O)CCCCCNc1ccc(C(=O)OC)cc1N	D2 ag-2 36.6
CC(C)(CNC(=O)c1cccc(S(=O)(=O)N2CCCCC2)c1)N1CCOCC1	none (no result: D2 PAM-2, D2 antagonist, D2 ag-2)
CC(C)C(NC(=O)c1ccc(C(C)(C)C)cc1)C(=O)Nc1cccc(S(N)(=O)=O)c1 (stereo not drawn)	D2 PAM-2 37
Cc1cc(=O)oc2cc(OC(=O)c3cncc(Br)c3)ccc12	D2 antagonist 31
O=C(c1cc(COc2ccc(F)cc2F)on1)N1CC[C@@H]2CCCC[C@H]2C1	D2 PAM-1 64
CSc1ccc(/C=C(\C(=O)O)c2ccc(S(=O)(=O)N3CCCC3)s2)cc1	D2 antagonist 36
COc1cccc(OCC(O)CN2CCOCC2)c1 (stereo not drawn)	none
COc1ccc(NC(=O)c2ccc(-n3cccn3)c([N+](=O)[O-])c2)cc1	D2 antagonist 44.6
CCc1nc(N2CCC3(CC2)OCCO3)c2nnn(Cc3ccccc3Cl)c2n1	D2 PAM-2 34
COc1cc(NC(=O)Cn2nc(C(F)(F)F)c3c2CCCC3)c(OC)cc1Cl	none (no result: D2 ag-1, D2 PAM-1, D2 antagonist)
CCOCCc1nn2c(=O)cc(COC(=O)c3ccccc3NC(=O)c3cccs3)nc2s1	none (no result: D2 ag-1, D2 PAM-1, D2 antagonist, D2 ag-2)
N#CC1=C(SCC(=O)NC2CC2)NC(=O)C(C#N)C12CCCCC2 (stereo not drawn)	none
N/C(=N\OC(=O)c1ccc(F)cc1)c1cccc([N+](=O)[O-])c1	D2 ag-1 inconclusive, D2 PAM-1 65
C/C(=N\NC(=O)COc1ccccc1)c1ccc(O)cc1	none
CCOC(=O)C1CCN(Cc2ccc3ccccc3c2)CC1	none
COc1ccc(-c2ccc(NC(=O)c3ccco3)cc2)nn1	none
Cc1ccc(/C=C\c2nccc3c2[nH]c2ccccc23)cc1	D2 antagonist 44
Cc1cc(NC(=O)CN2C(=O)c3cccnc3Sc3ccccc32)ccc1Br	none (no result: D2 ag-1, D2 PAM-1, D2 antagonist)
CCCCCCCCC(=O)N/N=C(\C)c1ccc(O)cc1O	D2 antagonist 49
Cc1ccc(CNC(=O)Cn2cnc3cc([N+](=O)[O-])ccc3c2=O)cc1	D2 PAM-1 54
COc1ccccc1Nc1nc(-c2ccc(F)cc2)c2c(n1)-c1ccccc1OC2	none (no result: D2 ag-1, D2 PAM-1, D2 antagonist)
COC(=O)C1Cc2c([nH]c3ccccc23)C2(CCN(Cc3ccccc3)CC2)N1 (stereo not drawn)	D2 antagonist 75
O=C(NCCS(=O)(=O)N1CCCCCC1)c1ccc(F)cc1	none

Assay outcomes from PubChem.
